# hcGAS inh – Primary biochemical luminescence assay for human cyclic GMP-AMP synthase inhibitors | recombinant h-cGAS, ATP depletion, Kinase-Glo luminescence | 290,000 tested, 0.081% active | Q8N884 | inhibition, % at 12.5 µM
# NPYLR7 ag – agonists of mosquito NPYLR7 receptor, primary screen, cell-based, Aedes aegypti, calcium fluorescence, mosquito biting behavior. HEK293T NPYLR7/Galpha15, GCaMP6s calcium fluorescence. activation, % at 10 µM. 270,000 tested, 0.15% active. AID 1259423, 2018; in the data active = activation above about 40%
# mcGAS lum – cyclic GMP-AMP synthase inhibitors, mouse, primary biochemical chemiluminescence; recombinant cGAS, Kinase-Glo ATP depletion luminescence; inhibition, % at 12.5 µM; 160,000 tested, 0.15% active
# Target sequence (Q8C6L5 whole entry, looked up): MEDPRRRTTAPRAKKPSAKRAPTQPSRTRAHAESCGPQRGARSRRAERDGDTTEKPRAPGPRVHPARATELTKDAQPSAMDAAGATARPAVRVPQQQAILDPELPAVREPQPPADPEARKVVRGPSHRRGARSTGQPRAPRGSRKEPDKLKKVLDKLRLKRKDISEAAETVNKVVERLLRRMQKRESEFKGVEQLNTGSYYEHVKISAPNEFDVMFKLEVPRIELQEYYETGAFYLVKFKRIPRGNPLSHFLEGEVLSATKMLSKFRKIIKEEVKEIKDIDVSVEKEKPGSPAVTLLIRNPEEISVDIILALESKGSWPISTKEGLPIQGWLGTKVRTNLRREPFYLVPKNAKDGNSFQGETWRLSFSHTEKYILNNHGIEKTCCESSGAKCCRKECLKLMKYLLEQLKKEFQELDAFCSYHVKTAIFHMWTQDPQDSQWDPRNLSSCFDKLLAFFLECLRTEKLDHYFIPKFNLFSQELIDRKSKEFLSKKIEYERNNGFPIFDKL
# Hits are given with their value; i = inactive; nt = no result given. Compounds with a hit are over-represented: about 0.3% of the library has one in this group of screens. Rule as the data show it, unless noted: active = inhibition above about 40%; inactive = the rest.
SMILES,hcGAS inh,NPYLR7 ag,mcGAS lum
CCn1cc(C(CC(=O)NCc2ccc3c(c2)OCO3)c2cc(OC)cc(OC)c2)c2ccccc21 (stereo not drawn),i,i,i
O=C(Sc1cccc2cccnc12)c1ccccc1Cl,60,i,44
Cc1nn2c(=O)cc(CN3CCN(S(=O)(=O)c4ccc(F)cc4)CC3)nc2s1,i,i,i
Cc1cc(O)c(C=O)c2c1C(=O)Oc1c(C)c(O)c3c(c1O2)C(O)OC3=O (stereo not drawn),42,i,nt
Cc1ccc(C2=NN(C(=O)CN3CCCC3)C(c3ccccc3F)C2)cc1 (stereo not drawn),i,i,i
NC(=O)c1cccc(N=c2oc3ccc(Br)cc3cc2C(N)=O)c1,i,i,i
CCN(C(=O)Nc1ccc(OC)c(F)c1)C(C)c1cccc(O)c1 (stereo not drawn),i,i,nt
Cc1cc(C(=O)NCC2CCCN(Cc3ccc4c(c3)Cc3ccccc3-4)C2)no1 (stereo not drawn),i,i,i
Cc1cc(C)cc(COc2coc(CN3CCN(S(=O)(=O)c4c(Cl)cccc4Cl)CC3)cc2=O)c1,i,i,i
COCCN(Cc1ccc(OC)cc1)CC(O)COC(C)C (stereo not drawn),i,i,i
CCCN(Cc1ccncc1)C(=O)c1c[nH]c(=O)cn1,i,i,nt
Cc1ccc(NS(=O)(=O)c2ccc(F)c(F)c2)cc1S(=O)(=O)N1CCCCC1,i,i,nt
COc1ccc(C=CC(=O)c2ccc(C)o2)cc1OC,i,i,nt
O=c1oc(C=Cc2ccco2)nc2sc3c(c12)CCCC3,i,i,nt
COC(=O)C1CCN(S(=O)(=O)c2c(F)cc(F)cc2Br)CC1,i,88,nt
COc1cc(C=C2N=C(c3ccc4c(c3)OCO4)OC2=O)cc2c1OCCO2,i,97.5,nt

# Compound activity: PubChem, Fisher Drug Discovery Resource Center
